Test results published in PubChem BioAssay (NCI).
The panel holds about 83,000 compounds, 20% with a hit somewhere; the sample as a whole holds those more often.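 Method: cells in 96-well plates; compound added at one concentration; 48 h incubation; percent growth measured; values under 10 scored active.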 Calls of active or inactive are those of the source.

What was measured:
Test in all cases: NCI-60 one-dose screen, 48 h (100 = growth as untreated, 0 = no growth, -100 = all killed)
A549/ATCC NSCLC = conditions: 10 µM unless noted
DU-145 prostate = conditions: 10 µM unless noted
K-562 leukemia = conditions: 10 µM unless noted
RXF 393 renal = conditions: 10 µM unless noted
UACC-257 melanoma = conditions: 10 µM unless noted
HT29 colon = conditions: 10 µM unless noted
SNB-75 CNS = conditions: 10 µM unless noted
PC-3 prostate = conditions: 10 µM unless noted
SK-MEL-5 melanoma = conditions: 10 µM unless noted
UACC-62 melanoma = conditions: 10 µM unless noted
SK-MEL-2 melanoma = conditions: 10 µM unless noted
ACHN renal = conditions: 10 µM unless noted
A498 renal = conditions: 10 µM unless noted
MOLT-4 leukemia = conditions: 10 µM
OVCAR-8 ovarian = conditions: 10 µM unless noted
OVCAR-5 ovarian = conditions: 10 µM unless noted
HS 578T breast = conditions: 10 µM unless noted
NCI/ADR-RES ovarian = conditions: 10 µM unless noted
T-47D breast = conditions: 10 µM unless noted
HL-60(TB) leukemia = conditions: 10 µM unless noted

SMILES | growth (A549/ATCC NSCLC) | growth (DU-145 prostate) | growth (K-562 leukemia) | growth (RXF 393 renal) | growth (UACC-257 melanoma) | growth (HT29 colon) | growth (SNB-75 CNS) | growth (PC-3 prostate) | growth (SK-MEL-5 melanoma) | growth (UACC-62 melanoma) | growth (SK-MEL-2 melanoma) | growth (ACHN renal) | growth (A498 renal) | growth (MOLT-4 leukemia) | growth (OVCAR-8 ovarian) | growth (OVCAR-5 ovarian) | growth (HS 578T breast) | growth (NCI/ADR-RES ovarian) | growth (T-47D breast) | growth (HL-60(TB) leukemia)
O=[N+]([O-])c1ccccc1N1CCNCC1 | 95% (inactive) | 108% (inactive) | 91.7% (inactive) | 121% (inactive) | 94.4% (inactive) | 85.4% (inactive) | 92.5% (inactive) | 103% (inactive) | 102% (inactive) | 95.8% (inactive) | 106% (inactive) | 105% (inactive) | 97.6% (inactive) | 103% (inactive) | 107% (inactive) | 94% (inactive) | 107% (inactive) | 93.6% (inactive) | -4.84% (active) | –
COC1=CC(=O)OC(CCc2ccc3c(c2)OCO3)C1 (centres undefined) | 96% (inactive) | 122% (inactive) | 122% (inactive) | 70.2% (inactive) | 97.8% (inactive) | 97.1% (inactive) | 96.3% (inactive) | 106% (inactive) | 102% (inactive) | 107% (inactive) | 97.4% (inactive) | 107% (inactive) | 101% (inactive) | 121% (inactive) | 96.1% (inactive) | 101% (inactive) | 109% (inactive) | 120% (inactive) | 94.7% (inactive) | 113% (inactive)
CC1(C)N=C(N)N=C(N)N1c1ccc(CCCCc2ccc(Cl)cc2S(=O)(=O)F)c(Cl)c1 | 9.77% (active) | 22.5% (inactive) | 14.5% (inactive) | 29.6% (inactive) | 10.1% (inactive) | 11.4% (inactive) | 51.9% (inactive) | 21.3% (inactive) | 19.5% (inactive) | 22.5% (inactive) | 38.3% (inactive) | 18.7% (inactive) | 54.7% (inactive) | 28.7% (inactive) | 15.2% (inactive) | 31.4% (inactive) | 65.5% (inactive) | 53.3% (inactive) | 28.6% (inactive) | 15.5% (inactive)
